Screening results from PubChem.
Hits are enriched below; roughly 19% of the tested compounds scored in any of these assays.
ELG1 repair inh: ELG1-dependent DNA repair inhibition; HEK293T ELG1-luciferase reporter, luminescence, 16 h; DNA damage induced by 5-fluorouridine; Potency, µM (doses to about 46.1 µM), for the others: top-dose activity change, negative = inhibition, most hits filed as inhibitors; 330,000 tested, 2.3% active; AID 504467; further: potency means the concentration at half of the fitted maximal effect; nearly all actives have a fitted effect of over 55% in size
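Step one: seed 2,000 cells per well. Step two: pin-transfer compound or DMSO alongside 5-fluorouridine. Step three: incubate 16 hr, 37 °C, 5% CO2. Step four: add ONE-Glo, wait 30 min, read luminescence.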
IL-1B inflam inh: blocks inflammasome-driven IL-1 beta release; AID 743279; THP-1 LPS/ATP IL-1B secretion, AlphaLISA, 16 h; hits give low values; activity change, % at 57.5 µM; 360,000 tested, 4.7% active; in the data active means activity change below about -50%; inconclusive means mostly about -30% to -49%
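Secreted IL-1B measured by AlphaLISA bead assay after 16 h compound exposure of THP-1 cells; compounds (final up to 57.5 uM) added 1 h before LPS (250 ng/mL) and ATP (1.25 mM) stimulation; lower signal means less secretion.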
HT1080NT lethal: kills 2HG-producing HT-1080-NT fibrosarcoma cells; Potency, µM (titrated, usually from 46.1 µM), for the others: top-dose activity, negative = less viability, usual class: cytotoxic; HT-1080-NT fibrosarcoma viability, CellTiter-Glo ATP luminescence, 48 h; AID 686970; 360,000 tested, 1.6% active;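 further: NT is the 2HG producing partner of a matched IDH1 knockdown line; potency means the concentration at half of the fitted maximal effect; 0% = DMSO-treated cells and -100% = media-only wells without cells; nearly all actives have a fitted effect of over 55% in size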
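Luminescent CellTiter-Glo readout after 48 hours of compound exposure at 37 degrees C defined viability of HT-1080-NT cells. Activity was normalized to DMSO wells and cell-free media wells; concentration-response curves were fitted and assigned curve classes.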
HT1080 IDH1KD tx: HT-1080 IDH1 knockdown cell toxicity (counter line); HT-1080 IDH1 knockdown viability, ATP luminescence, 48 h; Potency, µM (highest dose often 46.1 µM), for the others: top-dose activity, negative = toxicity, actives largely listed as cytotoxic; 360,000 tested, 2% active; AID 686971;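 further: potency means the concentration at half of the fitted maximal effect; 0% = DMSO wells and -100% = cell-free medium wells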
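In this qHTS, HT-1080 cells depleted of IDH1 are exposed for 48 h at 37 °C to compound titrations. Toxicity is scored from CellTiter-Glo luminescence, with DMSO as full viability and medium alone as none.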
TDP1 cell noCPT: qHTS for Inhibitors of human tyrosyl-DNA phosphodiesterase 1 (TDP1): qHTS in cells in absence of CPT; DT40 Tdp1-/- hTDP1 cells, no CPT, ATP luminescence, 48 h; Potency, µM (series often up to 46.2 µM), for inactives: top-dose activity change, negative = growth inhibition, hits mostly inhibitors; 420,000 tested, 15% active; AID 686978, 2013; further: potency means the concentration at half of the fitted maximal effect; nearly all actives have a fitted effect of over 55% in size
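Chicken DT40 Tdp1-/- cells stably complemented with human TDP1 were seeded at 400 cells/well with DMSO in place of 20 nM camptothecin. After compound pinning, cells grew at least 48 hr at 37 °C; viability read by CellTiter-Glo luminescence.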
TDP1 cell CPT: DT40-hTDP1 cell growth loss with CPT; 420,000 tested, 12% active; Potency, µM (series often up to 46.2 µM), for inactives: top-dose activity change, negative = growth inhibition, usual class: inhibitors; chicken DT40 Tdp1-/-;hTDP1 cells + 20 nM CPT, ATP luminescence, 48 h; AID 686979; further: potency means the concentration at half of the fitted maximal effect; nearly all actives have a fitted effect of over 55% in size
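Chicken DT40 Tdp1-/- cells complemented with human TDP1, 400 cells/well, exposed to compounds plus 20 nM camptothecin for at least 48 h at 37 C; viability read as ATP content by CellTiter-Glo luminescence.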
Numbers without * were called inactive; i = inactive; ? = inconclusive; . = not tested or not shown. Unless noted, the call rests on the fitted dose curve; in most records, active means well fitted curve in the direction sought with a large enough effect; inconclusive means small, poorly fitted or top-dose-only effect, or another doubt; inactive means no such curve, though single readings can be large; an effect the other way counts as inactive or inconclusive. Unless noted, on the % scale 0 is the no-effect control and ±100 the full control effect.

SMILES | ELG1 repair inh | IL-1B inflam inh | HT1080NT lethal | HT1080 IDH1KD tx | TDP1 cell noCPT | TDP1 cell CPT
CCCCC(=O)N1C/C=C\[C@H](c2ccc(OC)cc2)N(Cc2ccc(F)cc2)C(=O)[C@@H]1C | . | 8.2 | -0.5% | -2.3% | 16.4µM* | ?
COc1ccc(N2CCN(C(=O)Nc3cccc(C(F)(F)F)c3)CC2)cc1 | ? | -14.3 | -6.6% | ? | 18.4µM* | ?
O=c1/c(=C/c2ccco2)sc2n1CN(c1cccc(Br)c1)CN=2 | -7.5% | -50.1* | 0.1% | 1.3% | -12.8% | -16.3%
CCOC(CCn1c(SCc2cccc([N+](=O)[O-])c2)nc2ccccc2c1=O)OCC | ? | -28.7 | ? | -27.9% | ? | 16.4µM*
CC1(c2nnc(Cc3ccccc3)o2)CC(c2ccccc2Br)=NO1 (stereo unspecified) | -1.7% | 10.8 | -1.3% | -5.9% | ? | -18.0%
Cc1c(O)ccc2c3c(c(=O)oc12)CCC(C)C3 (stereo unspecified) | -16.5% | 6.8 | -20.3% | -13.8% | 11.6µM* | 23.1µM*
O=C(c1ccccc1)C1CCN(C(=O)C2CCC(=O)N(Cc3ccccc3F)C2)CC1 (stereo unspecified) | -2.3% | 12.2 | 0.5% | -1.9% | 20.6µM* | 16.4µM*
Cc1cc(C)c(C#N)c(SCc2nnc(-c3ccccc3[N+](=O)[O-])o2)n1 | ? | -2.5 | ? | -22.5% | 20.6µM* | 25.9µM*
CC(=O)c1cccc(NS(=O)(=O)c2ccc(N/C=C\C(=O)c3ccc(F)cc3)cc2)c1 | ? | ? | -26.2% | -24.4% | 10.3µM* | 13µM*
CC(=O)Nc1ccc(S(=O)(=O)N2CCN=C2SCc2cccc(C)c2)cc1 | -23.2% | i | -0.3% | -1.1% | ? | ?
NC(=S)NN=C1CCCCC12CCCC2 | . | 3.1 | -17.8% | -11.0% | ? | ?
CCOC(=O)N1CCc2c(sc3c2C(=O)NC(c2cc(OC)c(OC)c(OC)c2)N3)C1 (stereo unspecified) | . | . | . | . | 5.17µM* | 3.66µM*
c1csc(CNc2nc(Oc3ccncc3)c3sccc3n2)c1 | . | ? | -21.0% | ? | -14.3% | -25.8%
COc1ccccc1CNC(=O)CSc1nc2ccccc2c(=O)n1CCCN1CCOCC1 | 11.6% | -1.7 | -5.3% | 5.0% | -10.8% | 5.1%
CCC1=NN(C(=O)c2ccccc2O)C(O)(c2ccccc2)C1 (stereo unspecified) | -13.3% | 106.7 | ? | ? | 11.6µM* | 13µM*
O=C1C=CC(=Nc2cccc3c2C(=O)c2ccccc2-3)O1 | . | -93.0* | 0.0% | -53.5% | ? | -81.7%
Cc1ccccc1Cn1cnc2ccccc21 | -24.8% | -10.2 | 2.9% | -10.8% | 20.6µM* | 18.4µM*
COc1ccc(S(=O)(=O)Nc2ccccc2OC)cc1NC(=O)Cc1cccs1 | 2.5% | 0.1 | -0.1% | -1.9% | 20.6µM* | ?
O=C(C[C@H]1C[C@H](C(=O)N2CCCCC2)[C@@]2(CCc3ccccc3)c3[nH]c4ccc(Cl)cc4c3CCN2C1=O)NCc1cccc(C(F)(F)F)c1 | ? | ? | 7.7% | 0.1% | 11.6µM* | 13µM*
O=C(NC(c1ccccc1)c1ccccc1)c1ccc(Br)o1 | 15.4% | -8.8 | -3.8% | 0.3% | ? | ?
Cc1ccc(CCNC(=O)Cn2ncc3c([nH]c4ccc(C)cc43)c2=O)cc1 | . | . | . | . | -10.1% | -9.6%
COc1cc2c(cc1OC)-c1nnc(-c3cccs3)n1C1(CCCC1)C2 | -3.5% | 2.5 | -0.4% | -0.4% | 20.6µM* | 20.6µM*
